Assay outcomes deposited in PubChem BioAssay by National Center for Advancing Translational Sciences (NCATS).
This is a sample that favours compounds with a hit; in the whole collection about 0.77% have one here.
RE007 growth inh – qHTS Assay for Inhibitors of the HIV-1 protein Vpr | S. pombe RE007 Vpr strain, BacTiter-Glo ATP luminescence, 24 h | Potency, µM (series often up to 92.2 µM), for inactives: at the top dose activity change, negative = less growth, most hits filed as inhibitors | 360,000 compounds, 0.21% hits | AID 651644, 2012; active = well fitted falling curve with a large enough effect; inconclusive = small, poorly fitted or top-dose-only effect; inactive = no such curve, though single readings can be large or run the other way; note: % is set by controls: 0 for no effect and ±100 for the full control effect; nearly all actives have a fitted effect of over 50% in size
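Fission yeast strain RE007, carrying one chromosomally integrated HIV-1 vpr copy, was seeded at OD 0.01 in PMG+AL medium with 23 nL pinned compound. After 24 h at 30 °C and 99% humidity, viability was read by BacTiter-Glo luminescence.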
NS1 inh – qHTS Assay for Inhibitors of Influenza NS1 Protein Function | Potency, µM (highest dose often 46.1 µM), inactives show at the top dose activity, positive = more growth | 270,000 compounds, 0.4% hits | AID 2326, 2010; calls by dose curve; note: actives are rising curves; nearly all actives have a fitted effect of over 50% in size
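In this qHTS, NS1 from influenza A is expressed in budding yeast, where it slows growth. Cells are switched from glucose to 2% galactose medium (pH 6.0, -URA), treated with compound, and growth recovery is read at OD600.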
LmPK inh – qHTS Assay for Inhibitors of Leishmania Mexicana Pyruvate Kinase (LmPK) | Q27686 | purified LmPK, Kinase-Glo ATP luminescence, 1 h | Potency, µM (series often up to 57.5 µM), for inactives: at the top dose activity change, negative = inhibition, actives largely listed as inhibitors | 290,000 compounds, 0.37% hits; note: % is set by controls: 0 for no effect and ±100 for the full control effect
Target sequence (Q27686 whole entry, looked up): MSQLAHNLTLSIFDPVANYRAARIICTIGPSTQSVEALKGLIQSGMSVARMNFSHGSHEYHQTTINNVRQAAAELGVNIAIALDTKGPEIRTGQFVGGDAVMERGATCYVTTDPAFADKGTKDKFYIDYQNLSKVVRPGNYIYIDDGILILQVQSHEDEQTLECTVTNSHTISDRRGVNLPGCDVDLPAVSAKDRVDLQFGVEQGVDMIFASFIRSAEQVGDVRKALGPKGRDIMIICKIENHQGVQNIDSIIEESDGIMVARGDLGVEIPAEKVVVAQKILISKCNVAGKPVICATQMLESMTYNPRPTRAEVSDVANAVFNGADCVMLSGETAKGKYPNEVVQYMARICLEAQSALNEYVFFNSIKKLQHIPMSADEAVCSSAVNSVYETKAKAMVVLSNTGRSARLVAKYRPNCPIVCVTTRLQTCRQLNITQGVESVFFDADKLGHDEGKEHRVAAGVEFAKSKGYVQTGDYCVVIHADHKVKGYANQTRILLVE
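qHTS format; LmPK 0.1 nM; substrates PEP 0.5 mM and ADP 0.1 mM. One-hour room-temperature incubation, then coupled luciferase luminescence; 0.5 nM enzyme wells mark activation.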
Tb PYK inh – qHTS of Trypanosoma Brucei Inhibitors; Potency, µM (series often up to 76.8 µM), for inactives: top-dose activity, negative = inhibition, actives largely listed as inhibitors; AID 624173, 2012; pyruvate kinase (Trypanosoma brucei), Q57TT1; 410,000 compounds, 0.12% hits; TbPYK enzyme, Kinase-Glo Plus ATP luminescence, 45 min; note: % is set by controls: 0 for no effect and ±100 for the full control effect; nearly all actives have a fitted effect of over 50% in size
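T. brucei PYK with substrate was exposed to pin-transferred compounds across a concentration series, then started with 130 uM ADP (final). After 45 min at room temperature, Kinase-Glo Plus luminescence was read, normalized and curve-fitted.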
* hit, by the source's call; ? = inconclusive; nt = no result given; [ ] = another dose, or the depositor's remark. Unless noted, calls come from the whole dose curve; as a rule, active = well fitted curve in the direction sought with a large enough effect; inconclusive = small, poorly fitted or top-dose-only effect, or another doubt; inactive = no such curve, though single readings can be large; an effect the other way counts as inactive or inconclusive. Potency is the fitted concentration of half-maximal effect.

SMILES | RE007 growth inh | NS1 inh | LmPK inh | Tb PYK inh
O=C(Nc1ncc([N+](=O)[O-])s1)c1cccs1 | 28.2µM* | -148.4% | 14.1µM* | ?
O=C(Nc1ccccc1C(=O)N/N=C/c1ccc(O)cc1)c1ccccc1 | ? | 3.3% | 14.1µM* | -22.6%
CCOC(=O)c1[nH]c2ccc(C)cc2c1N | -1.6% | 4.3% | 12.6µM* | -23.5%
O=C1CN(c2ccccc2F)C(=O)CN1c1ccccc1F | -10.7% | 1.1% | -11.4% | 5.9%
N/C(=N\OCc1ccccc1)c1nonc1N | -0.1% | nt | ? | -5.2%
CC(=O)c1cccc(NC(=O)c2cc3sc(Cl)cc3n2C)c1 | nt | nt | nt | 0.7%
CCOC(=O)c1nn(-c2ccc3c(c2)OCCO3)cc1O | -14.5% | nt | ? | 2.2%
CC(C)Cn1c(-c2ccccc2F)n[nH]c1=S | 6.4% | -2.2% | -7.1% | ?
NNC(=O)c1cn2ccccc2n1 | 17.4% | 0.5% | 0.7% | 0.5%
COC(=O)c1sccc1NC(=O)Nc1ccccc1C | -8.4% | -18.3% | 1.1% | -8.2%
Cc1csc(NC(=O)c2ccoc2C)n1 | ? | -2.7% | 15.8µM* | ?
CCN(CC)C(=O)c1c(C)[nH]c(=S)c(C#N)c1-c1ccco1 | 19.1% | nt | 52.0% | 5.62µM*
Cc1cccc(NC(=O)c2ccoc2C)n1 | -20.6% | -5.7% | ? | -7.7%
CCOc1ccc2c3c1O[C@H]1[C@@H](O)C=C[C@H]4[C@@H](C2)N(C)CC[C@@]341 | nt | nt | nt | -1.2%
Cc1ccc(C2Cc3cc(O)c(O)cc3CN2)cc1 (stereo unspecified) | -6.9% | nt | nt | 6.4%
O=c1c2ccccc2sn1-c1cccc(Cl)c1 | 10µM* | nt | nt | 7.08µM*
CCOC(=O)Cc1csc(NC(=O)c2ccoc2C)n1 | -29.7% | 1.6% | 14.1µM* | -27.0%
COc1ccc2[nH]c(C(=O)Nc3cccc(C)n3)cc2c1 | ? | 7.4% | 28.2µM* | -25.1%
Clc1ccc(-c2cn3nc4c(nc3n2)CCCC4)cc1 | 1.2% | -8.1% | 14.1µM* | -8.8%
COc1cc(NC(=O)c2ccccc2-n2cnnn2)cc(OC)c1 | -24.6% | nt | nt | 0.6%
CN(C)S(=O)(=O)c1cccc(-n2sc3ccccc3c2=O)c1 | -11.1% | nt | -2.3% | 3.98µM*
COc1cc(OC)cc(C(=O)Nc2ccc(-n3cnnn3)c(C)c2)c1 | -24.2% | -7.0% | 14.1µM* | -16.9%
Nc1nc(NC2CC2)c2ncn([C@H]3C=C[C@@H](CO)C3)c2n1 | nt | nt | nt | -4.0%
CSC1=NC2(CCN(C(=O)NC3CCCCC3)CC2)N=C1c1ccc(C)c(C)c1 | nt | nt | nt | -2.6%
CC1CSc2nc3sc4c(c3c(=O)n21)CCCC4 (stereo unspecified) | 22.4µM* | -16.9% | -5.2% | -19.0%
SMILES | RE007 growth inh | NS1 inh | LmPK inh | Tb PYK inh
CC(=O)Nc1ccc(NC(=O)/C=C/c2ccc3c(c2)OCO3)cc1 | -10.2% | 1.5% | 1.0% | -8.4%
CC(=O)c1cccc2c(O)c(C3=Nc4ccccc4C3=O)[nH]c12 | ? | -35.9% | 25.1µM* | ?
Cc1csc(NC(=O)c2cccc(C)c2C)n1 | 0.4% | -31.2% | -5.4% | -8.8%
COC(=O)c1nn(-c2ccc3c(c2)OCO3)cc1O | -21.2% | -29.4% | 17.8µM* | -0.7%
Cc1ccc(OCc2nc(-c3ccccn3)no2)c(Br)c1 | -13.7% | -33.7% | 15.8µM* | -2.8%
Cc1ccc(NC(=O)CSc2nc(-c3cccs3)cc(C(F)(F)F)n2)cc1C | nt | nt | nt | -1.6%
O=c1[nH]sc2cc(F)ccc12 | ? | nt | 22.6% | ?
CCCCCCCCCCCCOCCOCCOCCOCCOCCOCCOCCOCCOCCO | nt | nt | nt | 0.7%
N/C(=N\OC(=O)c1ccc(Cl)cc1)c1nonc1N | -20.8% | -8.3% | 12.6µM* | -17.9%
COc1cccc(/C=N/Nc2nn3cnnc3c3ccccc23)c1O | -0.9% | 13.2% | 0.9% | 2.6%
COc1cccc(-c2cc(C(F)(F)F)n3nc(N)nc3n2)c1 | 4.8% | -5.6% | -4.7% | -7.5%
O=C(Nc1ccccc1C(=O)N/N=C/c1ccccc1)c1ccco1 | -24.8% | -8.5% | -2.9% | 3.4%
Fc1ccccc1C1CC(c2ccco2)=Nc2ccccc2S1 (stereo unspecified) | 25.1µM* | -65.3% | 0.9% | -14.1%
COc1ccc(C(=O)Nc2ccccc2C(=O)N/N=C/c2ccncc2)cc1OC | 8.91µM* | 1.4% | 14.1µM* | -28.9%
CC1(C)CC/C(=C\c2ccc(Cl)cc2)C1(O)Cn1cncn1 (stereo unspecified) | nt | nt | nt | -5.7%[157 µM]
O=C1[C@@H]2C(c3cccnc3)=NO[C@@H]2C(=O)N1c1ccc2ccccc2c1 | 14.1µM* | -59.1% | -1.9% | -8.0%
N#Cc1ccc2c(=O)n(-c3ccccc3)sc2c1 | 10µM* | nt | nt | 3.16µM*
COc1ccc(C(=O)Nc2cc(C)on2)c(OC)c1 | -13.5% | -29.9% | -3.3% | -3.0%
CN(C)c1ccc(C(=C2C=CC(=[N+](C)C)C=C2)c2c(O)c(S(=O)(=O)O)cc3cc(S(=O)(=O)O)ccc23)cc1 | nt | -3.1% | nt | nt
CC(=O)Nc1ccc(-c2cc(N)n(-c3ccccc3)n2)cc1 | 3.9% | 24.8% | 15.8µM* | -26.8%
CCOc1ccc(-c2ccc(SCC(=O)Nc3nnc(CC)s3)nn2)cc1 | 3.6% | nt | -2.6% | -1.7%
O=C(/C=C/c1ccc2c(c1)OCCO2)c1ccccc1 | ? | -65.3% | 12.6µM* | -7.3%
COC(=O)CCN(c1ccccc1)C(CNS(=O)(=O)c1ccccc1)c1ccccc1 (stereo unspecified) | nt | nt | nt | -2.1%
CCOC(=O)c1c(NC(=O)c2nc(S(C)(=O)=O)ncc2Cl)sc(C(C)=O)c1C | nt | nt | nt | 0.0%
O=C(Nc1nccs1)c1cn2ccccc2n1 | 1.5% | -5.3% | 25.1µM* | -4.0%
SMILES | RE007 growth inh | NS1 inh | LmPK inh | Tb PYK inh
CC(C)Cn1c(-c2csc3c2CCCC3)n[nH]c1=S | 0.5% | -66.3% | 10µM* | ?
O=C(/C=C/c1ccc2c(c1)OCO2)Nc1cccnc1 | -16.9% | nt | 22.4µM* | -0.3%
N/C(=N/OC(=O)c1ccccc1F)c1nonc1N | 10.1% | -8.3% | 14.1µM* | ?
COC(=O)c1nn(-c2ccc3c(c2)CCN3C(C)=O)cc1O | -7.0% | 3.4% | 10µM* | 17.8µM*
CCOc1cc(C(=O)Nc2ccc3c(c2)n(C)c(=O)c(=O)n3C)cc(OCC)c1OCC | nt | nt | nt | 4.2%
COc1ccc(C(=O)Nc2ccc(C)cn2)c(OC)c1 | ? | -51.1% | 14.1µM* | -17.8%
CCOC(=O)c1c(Oc2ccc(C(=O)OC)cc2)nnc(-c2ccccc2)c1-c1ccccc1 | nt | nt | nt | -5.2%
C=CC[C@@H]1/C=C(\C)C[C@H](C)C[C@H](OC)[C@H]2O[C@@](O)(C(=O)C(=O)N3CCCC[C@H]3C(=O)O[C@H](/C(C)=C/[C@@H]3CC[C@@H](O)[C@H](OC)C3)[C@H](C)[C@@H](O)CC1=O)[C@H](C)C[C@@H]2OC | nt | nt | nt | -3.6%
COc1ccc(CNS(=O)(=O)c2ccc(N3CCCCS3(=O)=O)cc2)cc1 | nt | nt | nt | -1.7%
O=c1c2ccccc2sn1-c1ccccc1 | 8.91µM* | -106.6% | ? | ?
CCOC(=O)CC(=O)CSc1nc2ccc(C)cc2cc1C#N | -11.0% | -4.5% | 20µM* | ?
CC(=NNC(=S)N1CC2CCC(CC2)C1)c1cccc(C)n1 | ? | nt | nt | -19.4%
